# Test results taken from PubChem BioAssay.
# Experiment: growth inhibition of CRL1545 osteosarcoma cells, cell-based, cisplatin and BGB IC20 combos (AID 1671464);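 further: cells exposed to compound for 96 hours before readout; 0% = vehicle DMSO and 100% = high DMSO killing control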
# Settings: single agent, at 5 µM, stronger effect = higher value
row,Compound,inhibition
1,O=c1cc(-c2cccc3c2Sc2ccccc2S3)oc(N2CCOCC2)c1,-31.2%
2,CCc1c2c(nc3ccc(O)cc13)-c1cc3c(c(=O)n1C2)COC(=O)[C@]3(O)CC,99.8%
3,O=c1[nH]c(-c2ccc(C(F)(F)F)cc2)nc2c1CSCC2,-18.2%
